The text below walks through data of article PMC7862700, “An all-to-all approach to the identification of sequence-specific readers for epigenetic DNA modifications on cytosine”.

What all share (experiment): DAPPL (digital affinity profiling via proximity ligation, sequencing); 10 mM Tris-HCl pH 7.5, 50 mM NaCl, 1 mM DTT, 4% glycerol, room temperature, 30 min; GST-TFs on glutathione beads, 16-mer random dsDNA library, 0.1% formaldehyde crosslink after washing; high values mean tight binding
One experiment addresses T1, FEV (Homo sapiens, UniProt Q99581 1-238).
T1 sequence: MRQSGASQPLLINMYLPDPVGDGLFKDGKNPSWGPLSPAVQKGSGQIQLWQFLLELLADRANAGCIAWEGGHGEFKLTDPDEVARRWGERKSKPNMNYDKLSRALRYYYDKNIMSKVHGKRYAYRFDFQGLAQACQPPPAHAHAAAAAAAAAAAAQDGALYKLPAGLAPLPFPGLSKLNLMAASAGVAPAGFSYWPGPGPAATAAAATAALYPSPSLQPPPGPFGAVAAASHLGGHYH
The note with it: protein: recombinant; tags: N-terminal GST; dsDNA, one strand shown. An outline of the steps: (§1)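 Yeast served to express human transcription factors as GST fusions, which were then captured on glutathione beads and labelled with DNA barcodes. Pooled with a tag-only sample, they were incubated with 200 nmole of a 16-mer random double-stranded DNA library for 30 min at room temperature in Tris/NaCl/DTT/glycerol buffer, washed, crosslinked with 0.1% formaldehyde, ligated by proximity, amplified by PCR and sequenced. Dividing each hexamer's read frequency for a factor by its frequency for the tag-only sample gives the binding signal.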

The next experiment concerns the target ETV5 (Homo sapiens, UniProt P41161 1-510). The note with it: protein: recombinant; tags: N-terminal GST; dsDNA, one strand shown. The procedure, abridged: as §1
The target in another experiment is HSF1 (Homo sapiens, UniProt Q00613 1-529). The note with it: protein: recombinant; tags: N-terminal GST; chain copies: 3; dsDNA, one strand shown. An outline of the steps:
as §1

The target in another experiment is T2, SPIC (Homo sapiens, UniProt Q8N5J4 1-248).
T2 sequence: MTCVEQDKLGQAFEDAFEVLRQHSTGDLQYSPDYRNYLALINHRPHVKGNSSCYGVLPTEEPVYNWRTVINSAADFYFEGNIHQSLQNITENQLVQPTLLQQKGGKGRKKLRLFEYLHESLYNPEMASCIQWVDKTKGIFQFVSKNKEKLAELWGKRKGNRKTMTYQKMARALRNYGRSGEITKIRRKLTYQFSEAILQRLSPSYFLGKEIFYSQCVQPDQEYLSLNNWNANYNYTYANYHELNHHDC
The note with it: protein: recombinant; tags: N-terminal GST; dsDNA, one strand shown. The procedure, abridged:
as §1

The next experiment addresses ELF4 (Homo sapiens, UniProt Q99607 1-663). The note with it: protein: recombinant; tags: N-terminal GST; dsDNA, one strand shown. The procedure, abridged: as §1
The next experiment concerns the target T3, ELK4 (Homo sapiens, UniProt P28324-2 1-405).
T3 sequence: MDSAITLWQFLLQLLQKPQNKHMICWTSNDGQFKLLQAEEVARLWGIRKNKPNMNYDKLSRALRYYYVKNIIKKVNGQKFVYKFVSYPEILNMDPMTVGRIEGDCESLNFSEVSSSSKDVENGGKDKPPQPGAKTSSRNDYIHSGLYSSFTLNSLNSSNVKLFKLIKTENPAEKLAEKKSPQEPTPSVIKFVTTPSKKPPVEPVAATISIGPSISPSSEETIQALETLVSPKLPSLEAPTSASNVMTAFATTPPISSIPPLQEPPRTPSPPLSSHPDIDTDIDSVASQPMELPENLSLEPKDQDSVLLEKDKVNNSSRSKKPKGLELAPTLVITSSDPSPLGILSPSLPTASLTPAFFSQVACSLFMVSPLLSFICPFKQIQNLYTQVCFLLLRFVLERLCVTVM
The note with it: protein: recombinant; tags: N-terminal GST; dsDNA, one strand shown. An outline of the steps: as §1

The target in the next experiment is T4, ETV2 (Homo sapiens, UniProt O00321 1-342).
T4 sequence: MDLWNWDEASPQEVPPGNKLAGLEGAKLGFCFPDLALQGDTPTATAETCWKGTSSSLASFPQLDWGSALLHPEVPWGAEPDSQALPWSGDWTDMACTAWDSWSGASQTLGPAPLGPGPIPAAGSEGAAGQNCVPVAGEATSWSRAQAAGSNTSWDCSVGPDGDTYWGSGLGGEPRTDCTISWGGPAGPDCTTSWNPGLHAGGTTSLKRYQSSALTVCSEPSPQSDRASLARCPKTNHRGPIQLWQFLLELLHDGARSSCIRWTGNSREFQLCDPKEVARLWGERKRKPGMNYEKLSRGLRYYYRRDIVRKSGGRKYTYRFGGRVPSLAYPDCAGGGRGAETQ
The note with it: protein: recombinant; tags: N-terminal GST; dsDNA, one strand shown. An outline of the steps:
as §1

The target of a further experiment is T5, ELF3 (Homo sapiens, UniProt P78545 1-371).
T5 sequence: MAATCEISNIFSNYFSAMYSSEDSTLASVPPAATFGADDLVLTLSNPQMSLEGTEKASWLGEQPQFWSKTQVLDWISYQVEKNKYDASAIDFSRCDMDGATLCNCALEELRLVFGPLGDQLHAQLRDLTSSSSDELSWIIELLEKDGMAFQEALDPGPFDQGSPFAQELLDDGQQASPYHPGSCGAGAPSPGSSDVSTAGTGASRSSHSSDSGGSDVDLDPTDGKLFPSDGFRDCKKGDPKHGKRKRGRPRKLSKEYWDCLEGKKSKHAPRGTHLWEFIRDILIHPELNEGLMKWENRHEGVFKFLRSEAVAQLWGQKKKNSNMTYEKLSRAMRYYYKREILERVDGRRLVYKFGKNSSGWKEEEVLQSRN
The note with it: protein: recombinant; tags: N-terminal GST; dsDNA, one strand shown. The procedure, abridged:
as §1

For a further experiment, the target named is CRX (Homo sapiens, UniProt O43186 1-299). The note with it: protein: recombinant; tags: N-terminal GST; dsDNA, one strand shown. The procedure, abridged: as §1
The target in a further experiment is ETV1 (Homo sapiens, UniProt P50549 1-477). The note with it: protein: recombinant; tags: N-terminal GST; dsDNA, one strand shown. The procedure, abridged: as §1
The target of a further experiment is T6, ERF (Homo sapiens, UniProt P50548 1-548).
T6 sequence: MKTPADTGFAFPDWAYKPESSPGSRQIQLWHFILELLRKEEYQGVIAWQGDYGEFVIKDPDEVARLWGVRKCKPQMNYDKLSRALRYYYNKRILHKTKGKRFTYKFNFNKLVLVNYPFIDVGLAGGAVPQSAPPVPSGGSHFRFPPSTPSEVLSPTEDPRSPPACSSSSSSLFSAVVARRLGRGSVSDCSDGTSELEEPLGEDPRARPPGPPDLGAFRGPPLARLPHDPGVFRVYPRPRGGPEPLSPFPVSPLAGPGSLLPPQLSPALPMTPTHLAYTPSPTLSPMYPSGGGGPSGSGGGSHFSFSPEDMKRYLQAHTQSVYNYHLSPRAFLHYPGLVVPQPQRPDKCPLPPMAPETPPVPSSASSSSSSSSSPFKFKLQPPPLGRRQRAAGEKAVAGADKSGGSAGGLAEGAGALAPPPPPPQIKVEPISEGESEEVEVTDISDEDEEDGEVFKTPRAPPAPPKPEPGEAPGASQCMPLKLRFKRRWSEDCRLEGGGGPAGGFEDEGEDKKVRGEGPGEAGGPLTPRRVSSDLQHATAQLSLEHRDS
The note with it: protein: recombinant; tags: N-terminal GST; dsDNA, one strand shown. The procedure, abridged:
as §1

A further experiment deals with T7, ETV3L (Homo sapiens, UniProt Q6ZN32 1-361).
T7 sequence: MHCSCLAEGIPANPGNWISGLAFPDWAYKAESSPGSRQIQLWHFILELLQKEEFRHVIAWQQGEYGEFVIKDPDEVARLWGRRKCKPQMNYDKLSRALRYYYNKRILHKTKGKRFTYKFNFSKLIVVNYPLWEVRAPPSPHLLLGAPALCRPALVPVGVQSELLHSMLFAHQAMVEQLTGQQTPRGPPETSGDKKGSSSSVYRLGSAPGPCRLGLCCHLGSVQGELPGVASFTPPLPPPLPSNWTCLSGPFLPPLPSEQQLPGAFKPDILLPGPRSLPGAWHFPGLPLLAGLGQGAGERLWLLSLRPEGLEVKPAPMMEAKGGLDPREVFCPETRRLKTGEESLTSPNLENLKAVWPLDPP
The note with it: protein: recombinant; tags: N-terminal GST; dsDNA, one strand shown. The procedure, abridged: as §1

Another experiment addresses T8, ETS2 (Homo sapiens, UniProt P15036 1-469).
T8 sequence: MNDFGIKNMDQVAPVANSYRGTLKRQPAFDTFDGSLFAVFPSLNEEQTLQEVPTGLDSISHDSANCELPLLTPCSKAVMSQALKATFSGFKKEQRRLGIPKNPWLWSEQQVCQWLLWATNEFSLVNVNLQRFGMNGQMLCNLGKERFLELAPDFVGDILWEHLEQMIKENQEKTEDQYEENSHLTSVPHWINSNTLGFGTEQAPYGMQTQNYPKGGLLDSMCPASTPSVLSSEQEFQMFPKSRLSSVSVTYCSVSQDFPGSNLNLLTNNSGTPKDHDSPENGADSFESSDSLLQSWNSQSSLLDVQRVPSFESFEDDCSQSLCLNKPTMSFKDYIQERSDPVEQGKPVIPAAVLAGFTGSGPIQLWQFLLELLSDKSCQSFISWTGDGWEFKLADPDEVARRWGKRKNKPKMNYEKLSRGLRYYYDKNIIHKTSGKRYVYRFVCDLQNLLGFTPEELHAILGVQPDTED
The note with it: protein: recombinant; tags: N-terminal GST; dsDNA, one strand shown. An outline of the steps: as §1

In the next experiment the target is T9, SPDEF (Homo sapiens, UniProt O95238 1-335).
T9 sequence: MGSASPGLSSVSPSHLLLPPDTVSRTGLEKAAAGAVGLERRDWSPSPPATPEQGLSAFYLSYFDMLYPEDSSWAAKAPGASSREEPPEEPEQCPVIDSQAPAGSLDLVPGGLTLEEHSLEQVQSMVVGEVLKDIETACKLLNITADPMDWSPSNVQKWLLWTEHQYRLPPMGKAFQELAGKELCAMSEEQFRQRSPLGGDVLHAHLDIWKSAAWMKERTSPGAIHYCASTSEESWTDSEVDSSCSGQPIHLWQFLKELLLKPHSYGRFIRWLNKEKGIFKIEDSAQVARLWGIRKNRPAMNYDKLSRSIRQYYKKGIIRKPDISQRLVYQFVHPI
The note with it: protein: recombinant; tags: N-terminal GST; dsDNA, one strand shown. An outline of the steps:
as §1

In another experiment the target is T10, ETV7 (Homo sapiens, UniProt Q9Y603 1-341).
T10 sequence: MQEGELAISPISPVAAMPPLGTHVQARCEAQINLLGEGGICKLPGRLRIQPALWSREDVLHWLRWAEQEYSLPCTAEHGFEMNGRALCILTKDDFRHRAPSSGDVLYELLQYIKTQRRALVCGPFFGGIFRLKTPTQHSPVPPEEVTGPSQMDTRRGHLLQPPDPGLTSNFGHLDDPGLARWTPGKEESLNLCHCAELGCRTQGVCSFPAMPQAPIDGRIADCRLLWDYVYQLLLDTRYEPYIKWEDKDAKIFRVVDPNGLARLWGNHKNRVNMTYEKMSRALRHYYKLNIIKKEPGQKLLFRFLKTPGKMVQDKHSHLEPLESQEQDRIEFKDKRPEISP
The note with it: protein: recombinant; tags: N-terminal GST; dsDNA, one strand shown. An outline of the steps:
as §1

Another experiment concerns the target T11, ELF5 (Homo sapiens, UniProt Q9UKW6-2 1-255).
T11 sequence: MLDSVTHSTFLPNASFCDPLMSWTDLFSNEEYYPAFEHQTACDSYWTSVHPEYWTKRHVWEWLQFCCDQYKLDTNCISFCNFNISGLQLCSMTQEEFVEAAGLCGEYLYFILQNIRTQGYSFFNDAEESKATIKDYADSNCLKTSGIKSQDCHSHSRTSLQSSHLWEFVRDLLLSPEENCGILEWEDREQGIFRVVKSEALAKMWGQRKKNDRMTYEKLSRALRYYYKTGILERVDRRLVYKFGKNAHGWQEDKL
The note with it: protein: recombinant; tags: N-terminal GST; dsDNA, one strand shown. An outline of the steps:
as §1

Another experiment deals with T12, ETV3 (Homo sapiens, UniProt P41162-2 1-143).
T12 sequence: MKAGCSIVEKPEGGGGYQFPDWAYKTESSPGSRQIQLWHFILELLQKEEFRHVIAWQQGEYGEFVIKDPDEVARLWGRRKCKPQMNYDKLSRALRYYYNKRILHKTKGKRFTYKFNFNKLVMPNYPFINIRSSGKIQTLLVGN
The note with it: protein: recombinant; tags: N-terminal GST; dsDNA, one strand shown. The procedure, abridged:
as §1

The next experiment deals with ETV6 (Homo sapiens, UniProt P41212 1-452). The note with it: protein: recombinant; tags: N-terminal GST; dsDNA, one strand shown. The procedure, abridged: as §1
ETV6, sequence (P41212 whole entry): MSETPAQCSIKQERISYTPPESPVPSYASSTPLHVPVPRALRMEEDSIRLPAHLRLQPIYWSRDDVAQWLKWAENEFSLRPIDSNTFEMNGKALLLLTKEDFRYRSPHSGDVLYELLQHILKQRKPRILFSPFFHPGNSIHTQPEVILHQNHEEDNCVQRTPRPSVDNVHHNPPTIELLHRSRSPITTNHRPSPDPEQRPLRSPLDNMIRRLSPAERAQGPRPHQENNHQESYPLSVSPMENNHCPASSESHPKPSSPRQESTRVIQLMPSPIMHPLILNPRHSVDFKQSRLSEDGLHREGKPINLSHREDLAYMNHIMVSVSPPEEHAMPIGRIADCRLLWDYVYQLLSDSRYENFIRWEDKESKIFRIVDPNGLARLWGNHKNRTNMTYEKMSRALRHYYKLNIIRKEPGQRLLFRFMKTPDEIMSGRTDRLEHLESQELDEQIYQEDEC

CRX, sequence (O43186 whole entry): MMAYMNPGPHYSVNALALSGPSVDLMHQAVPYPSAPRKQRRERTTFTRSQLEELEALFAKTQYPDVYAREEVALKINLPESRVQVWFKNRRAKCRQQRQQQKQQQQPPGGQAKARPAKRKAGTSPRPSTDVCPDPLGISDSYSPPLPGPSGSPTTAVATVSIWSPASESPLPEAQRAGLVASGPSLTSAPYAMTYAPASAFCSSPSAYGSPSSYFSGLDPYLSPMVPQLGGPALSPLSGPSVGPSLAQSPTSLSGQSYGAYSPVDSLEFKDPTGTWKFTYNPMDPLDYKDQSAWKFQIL
HSF1, sequence (Q00613 whole entry): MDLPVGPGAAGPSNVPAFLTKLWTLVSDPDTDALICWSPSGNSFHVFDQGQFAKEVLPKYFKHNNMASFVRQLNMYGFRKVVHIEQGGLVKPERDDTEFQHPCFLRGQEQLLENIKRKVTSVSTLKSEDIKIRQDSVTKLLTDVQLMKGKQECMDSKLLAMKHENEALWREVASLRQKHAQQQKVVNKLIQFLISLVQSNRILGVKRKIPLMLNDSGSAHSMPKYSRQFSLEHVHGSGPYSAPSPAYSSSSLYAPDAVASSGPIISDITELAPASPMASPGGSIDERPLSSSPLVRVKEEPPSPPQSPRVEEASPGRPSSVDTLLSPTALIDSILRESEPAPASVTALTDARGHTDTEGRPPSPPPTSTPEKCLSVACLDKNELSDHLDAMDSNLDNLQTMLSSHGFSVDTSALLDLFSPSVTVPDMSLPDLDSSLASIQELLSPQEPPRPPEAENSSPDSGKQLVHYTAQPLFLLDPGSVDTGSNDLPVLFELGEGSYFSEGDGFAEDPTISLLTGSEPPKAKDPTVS
ELF4, sequence (Q99607 whole entry): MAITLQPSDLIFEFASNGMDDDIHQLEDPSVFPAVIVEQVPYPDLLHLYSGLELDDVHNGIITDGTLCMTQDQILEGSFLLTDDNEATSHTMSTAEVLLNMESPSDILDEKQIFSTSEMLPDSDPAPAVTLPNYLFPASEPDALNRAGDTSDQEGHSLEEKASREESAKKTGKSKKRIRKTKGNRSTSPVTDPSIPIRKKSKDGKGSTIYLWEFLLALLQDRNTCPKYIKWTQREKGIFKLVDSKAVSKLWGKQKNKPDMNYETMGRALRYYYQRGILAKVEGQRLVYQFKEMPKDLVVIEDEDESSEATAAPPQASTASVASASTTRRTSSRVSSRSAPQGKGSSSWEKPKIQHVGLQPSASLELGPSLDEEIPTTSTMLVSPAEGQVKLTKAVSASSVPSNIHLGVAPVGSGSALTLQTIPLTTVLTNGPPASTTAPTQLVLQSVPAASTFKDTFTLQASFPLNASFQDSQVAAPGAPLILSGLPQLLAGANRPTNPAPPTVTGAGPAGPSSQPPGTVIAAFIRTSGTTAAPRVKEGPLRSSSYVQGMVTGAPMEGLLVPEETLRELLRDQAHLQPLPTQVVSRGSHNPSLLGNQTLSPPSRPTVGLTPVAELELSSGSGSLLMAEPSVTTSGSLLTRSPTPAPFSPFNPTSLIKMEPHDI
ETV1, sequence (P50549 whole entry): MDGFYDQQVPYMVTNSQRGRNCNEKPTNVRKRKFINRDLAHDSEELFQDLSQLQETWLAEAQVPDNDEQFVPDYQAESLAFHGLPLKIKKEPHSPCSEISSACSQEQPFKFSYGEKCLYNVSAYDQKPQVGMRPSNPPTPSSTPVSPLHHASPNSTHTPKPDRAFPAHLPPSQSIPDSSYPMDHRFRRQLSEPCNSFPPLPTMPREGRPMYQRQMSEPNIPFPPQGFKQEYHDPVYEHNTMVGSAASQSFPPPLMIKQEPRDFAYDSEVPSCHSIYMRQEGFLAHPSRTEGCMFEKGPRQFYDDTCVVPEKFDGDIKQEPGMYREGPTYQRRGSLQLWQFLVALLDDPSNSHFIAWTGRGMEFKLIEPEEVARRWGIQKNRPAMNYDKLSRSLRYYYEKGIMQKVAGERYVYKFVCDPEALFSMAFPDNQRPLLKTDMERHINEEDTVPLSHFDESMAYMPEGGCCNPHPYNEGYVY
ETV5, sequence (P41161 whole entry): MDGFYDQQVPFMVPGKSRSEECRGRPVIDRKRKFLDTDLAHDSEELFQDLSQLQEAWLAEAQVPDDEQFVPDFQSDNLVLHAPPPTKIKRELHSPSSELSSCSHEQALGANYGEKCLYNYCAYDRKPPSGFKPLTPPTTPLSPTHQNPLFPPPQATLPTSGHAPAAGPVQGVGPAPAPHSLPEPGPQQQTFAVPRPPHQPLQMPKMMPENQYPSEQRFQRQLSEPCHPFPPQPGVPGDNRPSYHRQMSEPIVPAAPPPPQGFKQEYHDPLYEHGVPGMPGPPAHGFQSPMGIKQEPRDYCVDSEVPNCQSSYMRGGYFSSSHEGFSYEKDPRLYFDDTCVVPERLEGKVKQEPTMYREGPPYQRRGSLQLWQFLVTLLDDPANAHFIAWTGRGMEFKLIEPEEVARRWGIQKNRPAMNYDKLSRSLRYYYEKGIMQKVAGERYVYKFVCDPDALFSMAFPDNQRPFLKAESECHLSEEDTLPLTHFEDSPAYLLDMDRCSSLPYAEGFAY

Consider GTTTCC, for which the binding signal with FEV is 3.32 fold enrichment (6-mer frequency, TF over GST control); with ETV5 it was 3.01 fold enrichment (6-mer frequency, TF over GST control); with HSF1, 1.42 fold enrichment (6-mer frequency, TF over GST control); in the experiment with SPIC, 2.6 fold enrichment (6-mer frequency, TF over GST control); in the experiment with ELF4, 2.56 fold enrichment (6-mer frequency, TF over GST control); with ELK4 it was 2.16 fold enrichment (6-mer frequency, TF over GST control). Besides, the binding signal with ETV2 is 2.42 fold enrichment (6-mer frequency, TF over GST control); in the experiment with ELF3, 2.55 fold enrichment (6-mer frequency, TF over GST control); in the experiment with CRX it was 1.08 fold enrichment (6-mer frequency, TF over GST control); with ETV1, 2.65 fold enrichment (6-mer frequency, TF over GST control); with ERF, 2.49 fold enrichment (6-mer frequency, TF over GST control); with ETV3L, 2.7 fold enrichment (6-mer frequency, TF over GST control). Besides, the binding signal is 2.82 fold enrichment (6-mer frequency, TF over GST control) in the experiment with ETS2; 2.75 fold enrichment (6-mer frequency, TF over GST control) in the experiment with SPDEF; 2.86 fold enrichment (6-mer frequency, TF over GST control) in the experiment with ETV7; 3.9 fold enrichment (6-mer frequency, TF over GST control) with ELF5; 3.01 fold enrichment (6-mer frequency, TF over GST control) with ETV3; 3.24 fold enrichment (6-mer frequency, TF over GST control) with ETV6.
